This is part of a sample that, as a whole, favours compounds with a hit. Of some 79,000 tested, about 15% had one in any assay. Unmarked numbers belong to inactive results. No stated cut-off is given here; in the data, active means growth inhibition above about 70%; inactive means the rest.
Experiment: NCI Yeast Anticancer Drug Screen. Data for the cln2 rad14 strain (AID 165);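 further: 0% = growth equal to vehicle treated cultures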
Conditions: S. cerevisiae cln2 rad14 strain, at 50.0 µM, stronger effect = higher value
Experimental: Growth inhibition of yeast strains with defined genetic alterations is measured as a screen for potential anti-cancer activity. Selected strains with alterations in DNA damage repair or cell cycle control were exposed to compounds and growth inhibition was measured relative to vehicle treated controls. The strain used in this assay is cln2 rad14

Row | SMILES | growth inhibition [%]
1 | CC(=O)n1c(=O)c2cc3c(=O)n(-c4cccc(C#N)c4)c(=O)c3cc2c1=O | 7.65
2 | COc1ccc(CC(=O)NC(N)=O)cc1 | -9.4
3 | COC(=O)c1cc(C)n(C)c(=O)c1CNS(=O)(=O)c1ccc(C)cc1 | -6
4 | O=C(O)c1ccccc1Nc1nc2ccccc2o1 | -26.6
5 | O=P1(c2ccccc2)c2ccccc2CCc2ccccc21 | 22.1
6 | O=[N+]([O-])c1cccc(NSNc2cccc([N+](=O)[O-])c2)c1 | 23.1
7 | O=C1Cn2c(c3c(nc2=O)CCCC3)N1 | -13.7
8 | CCOC(=O)c1nc2ccc(C(F)(F)F)cc2nc1NCc1ccc(OC)c(OC)c1 | -13.1
9 | O=CNC(CSC(=O)c1ccccc1)C(=O)O (stereo not given) | -15.2
10 | NC(CSS(=O)(=O)O)=NCCCCC1CCCCC1 | -6.25
11 | Cc1ccc(CC2CC(=O)c3ccccc3C2=O)cc1 (stereo not given) | -13.9
12 | CCCCCCCCCCCCCCCCCC1(c2ccccc2)NC(=O)NC1=O (stereo not given) | 12.9
13 | CCCCCCC(C)NCC(=O)Nc1ccccc1C (stereo not given) | -44.7
14 | CCCCOC(=O)CNC(=O)OC/C=C/C#CC#C/C=C/COC(=O)NCC(=O)OCCCC | -17.9
15 | COC1c2ccccc2C(C)(C)c2nc3ccccc3cc21 (stereo not given) | -38
16 | Cc1ccc(NC(=O)OCC2CC3C=CC2C3)cc1NC(=O)OCC1CC2C=CC1C2 (stereo not given) | -6.8
17 | Cc1ccc(C(=O)OCC2OC(Cl)CC2OC(=O)c2ccc(C)cc2)cc1 (stereo not given) | -36
18 | O=C(Nc1ccccc1CCl)Nc1ccccc1CCl (tested in a mixture with another compound) | 3.65
19 | O=C1OC(/C=C/c2ccccc2)=NC/1=C\C=C\c1ccccc1 | 14.2
20 | CC1=C(C(=O)Nc2ccc(C)cc2)C(c2cccc([N+](=O)[O-])c2)C(C(=O)Nc2ccc(C)cc2)=C(C)N1 | 13.8

Row | SMILES | growth inhibition [%]
21 | O=C1c2c(ccc3c2CCCC3)CC12Cc1ccc3c(c1C2=O)CCCC3 | 23.9
22 | CCOc1ccc(NC(=O)c2cccc(C(=O)Nc3ccc(OCC)cc3)c2)cc1 | -20.9
23 | CCOC(=O)C(=O)Nc1c(C)cccc1CC | -16.4
24 | O=C(O)C(Br)C(Br)C(=O)Nc1cccc(C(F)(F)F)c1 (stereo not given) | 0.6
25 | CC(C)c1ccc(/C=C2/CCCCC2=O)cc1 | -68.8
26 | CCOc1cc2c(cc1OC)c[n+](C)c1c3cc(OC)c(OC)cc3ccc21 | -2.1
27 | CC=C=C(C)CN | -7.95
28 | N#Cc1ccccc1NC(=O)C(=O)C(C(=O)c1ccccc1F)C1OC(=O)c2ccccc21 (stereo not given) | -5.5
29 | CC(=O)c1cc2c(cc1C)C(C)(C)CCC2C (stereo not given) | -5
30 | O=C(NCCc1c[nH]c2ccccc12)C(F)(F)F | 6.85
31 | Nc1[nH]c(=S)[nH]c(=O)c1NS(=O)(=O)c1cccc([N+](=O)[O-])c1 | -18.2
32 | O=C1CSC(c2cccnc2)N1CCN1C(=O)CSC1c1cccnc1 (stereo not given) | -2.4
33 | COC(=O)CC1(CC(=O)O)SCCS1 | 2.9
34 | C=CCSCC1Nc2cc(Cl)c(S(N)(=O)=O)cc2S(=O)(=O)N1C (stereo not given) | 20.1
35 | CC(=O)n1nnc(CC#N)c1-c1ccccc1 | 5.1
36 | Cn1c[n+](-c2ccccc2)c([S-])n1 | -22.5
37 | CCOC(=O)c1ccnc2ccccc12 | -4.85
38 | O=C1/C(=C/c2ccc(Br)cc2)CCC/C1=C\c1ccc(Br)cc1 | -15.8
39 | CCCCOC(=O)c1c(C)c(C)cc(C)c1C | 12.5
40 | O=Cc1ccc(C(=O)O)cc1 | -13.2
